Data reported in PubChem BioAssay (NCI).
Where “and” joins values, the source holds several entries; their conditions need not be identical. Equal values may be shown once. The panel holds about 83,000 compounds, 20% with a hit somewhere; the sample as a whole holds those more often.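 Interpretation: 100, growth as untreated; towards 0, rising growth inhibition; 0, no net growth; 0 to -100, cell death. Compounds scoring below 10 were considered active.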 Calls of active or inactive are those of the source.

Columns and labels:
Experiment in all cases: NCI-60 one-dose screen, 48 h (100 = growth as untreated, 0 = no growth, -100 = all killed)
Settings in all cases: 10 µM unless noted
SK-MEL-2 melanoma = system: SK-MEL-2 melanoma
EKVX NSCLC = system: EKVX NSCLC
SN12C renal = system: SN12C renal
UO-31 renal = system: UO-31 renal
TK-10 renal = system: TK-10 renal
ACHN renal = system: ACHN renal
CAKI-1 renal = system: CAKI-1 renal
A498 renal = system: A498 renal
CCRF-CEM leukemia = system: CCRF-CEM leukemia
MOLT-4 leukemia = system: MOLT-4 leukemia
SR leukemia = system: SR leukemia
RPMI-8226 leukemia = system: RPMI-8226 leukemia
OVCAR-8 ovarian = system: OVCAR-8 ovarian
OVCAR-5 ovarian = system: OVCAR-5 ovarian
OVCAR-4 ovarian = system: OVCAR-4 ovarian
SK-OV-3 ovarian = system: SK-OV-3 ovarian
IGROV1 ovarian = system: IGROV1 ovarian
OVCAR-3 ovarian = system: OVCAR-3 ovarian
HS 578T breast = system: HS 578T breast
NCI/ADR-RES ovarian = system: NCI/ADR-RES ovarian

Measured: growth

Cc1ccc2cccc([N+](=O)[O-])c2n1
inactive: SK-MEL-2 melanoma 104% and 111% | EKVX NSCLC 114% | SN12C renal 98.8% and 100% | UO-31 renal 88.3% and 73.6% | TK-10 renal 109% and 111% | ACHN renal 105% and 96.9% | CAKI-1 renal 96.5% and 95.6% | A498 renal 117% and 109% | CCRF-CEM leukemia 108% and 95.3% | MOLT-4 leukemia 88.5% and 89.3% | SR leukemia 97.7% and 94% | RPMI-8226 leukemia 111% and 92.8% | OVCAR-8 ovarian 101% and 108% | OVCAR-5 ovarian 104% and 101% | OVCAR-4 ovarian 128% and 103% | SK-OV-3 ovarian 102% and 100% | IGROV1 ovarian 109% and 114% | OVCAR-3 ovarian 111% and 110% | HS 578T breast 111% and 109% | NCI/ADR-RES ovarian 113% and 102%

Cc1cccc(Cl)c1N
inactive: SK-MEL-2 melanoma 121% | EKVX NSCLC 122% | SN12C renal 112% | UO-31 renal 103% | TK-10 renal 111% | ACHN renal 108% | CAKI-1 renal 92.8% | A498 renal 107% | CCRF-CEM leukemia 128% | MOLT-4 leukemia 100% | SR leukemia 98.9% | RPMI-8226 leukemia 120% | OVCAR-8 ovarian 96.1% | OVCAR-5 ovarian 110% | OVCAR-4 ovarian 117% | SK-OV-3 ovarian 113% | IGROV1 ovarian 153% | OVCAR-3 ovarian 117%

Nc1ccccc1SC1CC(=O)N(c2ccc(I)cc2)C1=O (centres undefined)
inactive: SK-MEL-2 melanoma 86.9% | EKVX NSCLC 90.6% | SN12C renal 91.8% | UO-31 renal 86.8% | TK-10 renal 106% | ACHN renal 86% | CAKI-1 renal 81.7% | A498 renal 108% | CCRF-CEM leukemia 89.7% | MOLT-4 leukemia 81.5% | SR leukemia 68.6% | RPMI-8226 leukemia 85.1% | OVCAR-8 ovarian 87.8% | OVCAR-5 ovarian 90.3% | OVCAR-4 ovarian 93.8% | SK-OV-3 ovarian 95.5% | IGROV1 ovarian 85.2% | OVCAR-3 ovarian 87.1% | HS 578T breast 88.6% | NCI/ADR-RES ovarian 91.6%

CCOC(=O)c1ccc(C(=N)N)cc1
inactive: SK-MEL-2 melanoma 113% | EKVX NSCLC 103% | SN12C renal 117% | UO-31 renal 91.8% | TK-10 renal 105% | ACHN renal 126% | CAKI-1 renal 97.6% | A498 renal 98.6% | CCRF-CEM leukemia 103% | MOLT-4 leukemia 109% | SR leukemia 103% | RPMI-8226 leukemia 89.7% | OVCAR-8 ovarian 105% | OVCAR-5 ovarian 120% | OVCAR-4 ovarian 107% | SK-OV-3 ovarian 108% | IGROV1 ovarian 107% | OVCAR-3 ovarian 102% | HS 578T breast 73.8% | NCI/ADR-RES ovarian 100%

COC(=O)C(Cc1cn(C(C)=O)c2ccccc12)P(=O)(OC)OC (centres undefined)
inactive: SK-MEL-2 melanoma 102% | EKVX NSCLC 90.6% | SN12C renal 97.7% | UO-31 renal 74.8% | TK-10 renal 100% | ACHN renal 100% | CAKI-1 renal 102% | A498 renal 115% | CCRF-CEM leukemia 110% | MOLT-4 leukemia 108% | SR leukemia 94.6% | RPMI-8226 leukemia 101% | OVCAR-8 ovarian 106% | OVCAR-5 ovarian 103% | OVCAR-4 ovarian 87% | SK-OV-3 ovarian 113% | IGROV1 ovarian 113% | OVCAR-3 ovarian 106% | HS 578T breast 94.2%

O=C1C=CC(n2cc(F)c(=O)[nH]c2=O)O1 (centres undefined)
inactive: SK-MEL-2 melanoma 109% | EKVX NSCLC 93.3% | SN12C renal 64.4% | UO-31 renal 63.4% | TK-10 renal 75.7% | ACHN renal 56.5% | CAKI-1 renal 46.5% | A498 renal 79.5% | CCRF-CEM leukemia 50.4% | MOLT-4 leukemia 54.4% | SR leukemia 13.1% | RPMI-8226 leukemia 62% | OVCAR-8 ovarian 62.3% | OVCAR-5 ovarian 128% | OVCAR-4 ovarian 74.9% | SK-OV-3 ovarian 68.2% | IGROV1 ovarian 103% | OVCAR-3 ovarian 57.5% | HS 578T breast 90.9%

CC(=O)Oc1cc(C(C)C)c(OCCN(C)C)cc1C
-70.9% (active) and 99% (inactive): OVCAR-8 ovarian
inactive: SK-MEL-2 melanoma 116% and 119% | EKVX NSCLC 107% | SN12C renal 96.7% and 97.6% | UO-31 renal 94.2% and 97.3% | TK-10 renal 112% and 121% | ACHN renal 99.4% | CAKI-1 renal 91.9% and 95.3% | A498 renal 98.3% and 97.4% | CCRF-CEM leukemia 113% and 99.6% | MOLT-4 leukemia 117% and 105% | SR leukemia 107% | RPMI-8226 leukemia 123% and 105% | OVCAR-5 ovarian 92.7% | OVCAR-4 ovarian 111% and 114% | SK-OV-3 ovarian 115% and 101% | IGROV1 ovarian 110% and 112% | OVCAR-3 ovarian 125% and 119%
